From PubChem BioAssay (Tox21) come the findings set out here.

Several values for one entry are separate records, joined by “and”; a condition that tells them apart may be missing. Equal values may be shown once. Inconclusive results are not listed. Where a call stands in place of a potency, no number is given. Activity calls are given as the source filed them. Calls come from the whole dose curve; as a rule, active = well fitted cell-killing curve with a large enough effect in the repeat runs; inconclusive = weak or mixed curves, or effect the other way; inactive = flat fitted curve, though single readings scatter.
Potency is the fitted concentration of half-maximal effect.

This experiment is described as follows: cAMP Responsive Elements (CRE) small molecule antagonists, cell-based qHTS assay: qHTS cell viability counter screen (AID 2060913). Note: nearly all actives have a fitted effect of over 40% in size. Conditions: CRE-bla HEK293T viability, CellTiter-Glo luminescence, 5 h; series mostly up to 92.4 µM. Put shortly: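 Viability of NKH477-stimulated (0.25 uM final) CRE-bla HEK293T cells is measured by CellTiter-Glo luminescence following 3 hrs compound exposure at 37 C.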
In general terms: qHTS replaces the single test concentration by a dilution series.
On to `CN(CCCN1c2ccccc2CCc2ccccc21)CC(=O)c1ccc(Cl)cc1`, for which the Potency entry is “inactive”. Regarding `O=C(c1ccccc1)c1ccc(O)cc1`, the Potency entry was “inactive”. On to `CC(C)NC(=O)c1ccc(C=O)cc1`, for which the Potency entry is “inactive”. Take `CCC(C)NC(N)=O` (stereo not drawn): the Potency entry is “inactive”.

`O=C(Oc1ccccc1)Oc1ccccc1`: the Potency entry was “inactive”. Under `c1ccc2c(CC3=NCCN3)cccc2c1` stands “inactive”; under `CN(C)c1ccc(C(c2ccccc2)c2ccc(N(C)C)cc2)cc1`, “inactive”; under `Oc1ccc2c(c1)Cc1ccccc1-2`, “inactive”. Take `c1cc(CCCc2ccncc2)ccn1`: the Potency entry was “inactive”. As to `OCCCO`, the Potency result was “inactive”. Under `O=C1OC(OC(=O)c2cccnc2Nc2cccc(C(F)(F)F)c2)c2ccccc21` (stereo not drawn) stands “inactive”; under `Cc1c(F)c(N2CCNC(C)C2)cc2c1c(=O)c(C(=O)O)cn2C1CC1` (stereo not drawn), “inactive”.

With `Cc1cccc(NC(=S)N(C)C)c1`, the Potency result is “inactive”. With `CCCCCCCCCCCCN1CCCC1=O`, the Potency entry was “inactive”. In the case of `Cc1cc(=O)oc2cc(N(C)C)ccc12` it was “inactive”; in that of `CCCCCCCCCCCC[N+](C)(C)C`, 54.3 µM (active) and 61.1 µM (active) and 68.6 µM (active). Take `C=CCN(CC=C)CC=C`: the Potency entry is “inactive”.

For the compound `Cc1c(Cl)cccc1Nc1ccccc1C(=O)O`, the Potency entry is “inactive”. In the case of `CCC(=O)Oc1ccc2c(c1)CC[C@@H]1[C@@H]2CC[C@@]2(C)[C@H]1C[C@@H](OC(=O)CC)[C@@H]2OC(=O)CC` it was “inactive”; in that of `O=C(CC(=O)c1ccccc1)c1ccccc1`, “inactive”; in that of `CC(=O)Oc1cccc(O)c1`, “inactive”. In the case of `CC(C)(Oc1ccc(Cl)cc1)C(=O)O` it was “inactive”; in that of `CN1CCN(CCC(=O)N2c3ccccc3Sc3ccc(C(F)(F)F)cc32)CC1`, “inactive”.
